Screening results as filed in PubChem BioAssay.
An excerpt weighted towards active compounds, which were near 3.3% of everything screened.
WRN inhibitor = inhibitors of human WRN helicase; Q14191; WRN helicase unwinding, fluorescent forked duplex, kinetic; Potency, µM (highest dose often 114 µM), for inactives: top-dose activity change, negative = inhibition, most hits filed as inhibitors; hit rate 0.46% among 360,000; AID 651768; further: potency means the concentration at half of the fitted maximal effect; nearly all actives have a fitted effect of over 55% in size
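Kinetic fluorescence helicase assay: unwinding of a quenched forked DNA duplex (100 nM final) with 2 mM ATP final raises red fluorescence (525/598 nm). Compounds sat 15 min at room temperature with 20 nM WRN beforehand.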
USP2a block = inhibitors of human ubiquitin-specific protease USP2a; USP2 core, Ub-CHOP2 coupled fluorogenic reporter, 485/531; O75604; hit rate 0.01% among 330,000; Potency, µM (highest dose often 38.3 µM), for the others: top-dose activity change, negative = inhibition, most hits filed as inhibitors;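 further: potency means the concentration at half of the fitted maximal effect; plate controls were DMSO wells for no effect and full inhibition by NEM control for full effect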
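USP2 core (10nM final) preincubated 30min RT with compound in 20mM Tris-HCl pH 8.0, 2mM CaCl2, 2mM beta-mercaptoethanol, 0.05% CHAPS; 25nM Ub-CHOP2 plus 25nM reporter substrate added, fluorescence (Ex485/Em531) read after 60min.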
PI5P4Ka inh = inhibitors of human PI5P4K alpha; P48426; PI5P4Kalpha enzyme, ADP-Glo luminescence, 60 min; stronger effect = lower value; max response, %; hit rate 1.2% among 330,000; AID 652105; active means max response of -50% or lower; inconclusive means between -30% and -50%; inactive means -30% or higher; further: value at the top dose of about 77 µM
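qHTS, 1536-well: enzyme/substrate mix, compound by pin tool, 5 microM ATP final; RT 60 min; ADP-Glo reagents 1 (45 min) then 2 (30 min); luminescence.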
USP1 inh = USP1/UAF1 (human) deubiquitinase inhibition. O94782. recombinant USP1/UAF1, Ub-Rhodamine cleavage fluorescence. Potency, µM (top dose mostly 57.1 µM), inactives show top-dose activity change, negative = inhibition, most hits filed as inhibitors. hit rate 0.23% among 390,000. AID 743255; further: potency means the concentration at half of the fitted maximal effect; nearly all actives have a fitted effect of over 60% in size
Target sequence (O94782 whole entry, looked up): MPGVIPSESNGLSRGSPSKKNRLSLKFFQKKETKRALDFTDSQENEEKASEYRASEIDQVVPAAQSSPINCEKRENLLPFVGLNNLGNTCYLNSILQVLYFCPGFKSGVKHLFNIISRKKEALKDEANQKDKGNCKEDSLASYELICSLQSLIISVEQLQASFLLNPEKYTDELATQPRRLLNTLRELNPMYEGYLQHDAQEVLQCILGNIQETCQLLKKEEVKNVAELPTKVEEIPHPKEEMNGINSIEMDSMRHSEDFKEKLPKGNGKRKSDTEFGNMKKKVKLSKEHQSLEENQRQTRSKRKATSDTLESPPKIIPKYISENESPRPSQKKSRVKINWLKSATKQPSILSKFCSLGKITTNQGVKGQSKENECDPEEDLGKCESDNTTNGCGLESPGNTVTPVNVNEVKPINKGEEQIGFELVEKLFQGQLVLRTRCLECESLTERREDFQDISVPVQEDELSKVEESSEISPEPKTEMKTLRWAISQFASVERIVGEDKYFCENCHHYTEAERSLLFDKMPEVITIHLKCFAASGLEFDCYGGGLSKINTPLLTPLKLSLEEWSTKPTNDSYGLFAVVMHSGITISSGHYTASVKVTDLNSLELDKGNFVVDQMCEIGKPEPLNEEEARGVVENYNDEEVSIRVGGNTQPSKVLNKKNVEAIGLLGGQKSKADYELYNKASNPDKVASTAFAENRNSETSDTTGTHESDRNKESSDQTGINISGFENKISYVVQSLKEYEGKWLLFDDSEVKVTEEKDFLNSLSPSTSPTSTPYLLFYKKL
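USP1/UAF1 complex at 1 nM was preincubated with compound for 15 min at room temperature, then Ub-Rho substrate (150nM final) was added. Fluorescence (480/540 nm) was read kinetically, 6 reads every 60 seconds.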
PLK1 PBD inh = inhibitors of human PLK1 polo-box domain binding; P53350; Plk1 PBD binding of FITC phosphopeptide, fluorescence polarization; Potency, µM, inactives show max response, negative = inhibition, most hits filed as inhibitors; hit rate 2.8% among 360,000; further: potency means the concentration at half of the fitted maximal effect; series mostly up to about 57 µM; nearly all actives have a fitted effect of over 65% in size
* hit, by the source's call; [ ] = dose if it differs, or a comment. Unless noted, the call rests on the fitted dose curve; in most records, active means well fitted curve in the direction sought with a large enough effect; inconclusive means small, poorly fitted or top-dose-only effect, or another doubt; inactive means no such curve, though single readings can be large; an effect the other way counts as inactive or inconclusive. Unless noted, on the % scale 0 is the no-effect control and ±100 the full control effect.

Screening COc1ccc(C2=NS(=O)(=O)N(C)C(C(=O)NCc3ccco3)=C2)cc1OC returned WRN inhibitor -1%, USP2a block 0%, PI5P4Ka inh 1, USP1 inh -7% and PLK1 PBD inh -4%.
Screening Cc1ccc(-c2c3c([nH]c(=S)c2C#N)CCCC3)o1 returned WRN inhibitor 45µM*, USP2a block 2%, USP1 inh -20% and PLK1 PBD inh 12µM*.
Screening N#C/C(=C\c1ccc(O)c([N+](=O)[O-])c1)C(=O)NCc1ccccc1 returned WRN inhibitor -25%, USP2a block 0%, PI5P4Ka inh -50*, USP1 inh -23% and PLK1 PBD inh -4%.
`COc1cc(-c2nnc(SCC(=O)N3c4ccccc4Sc4ccccc43)o2)cc(OC)c1OC` gave WRN inhibitor 3%, USP2a block -3%, PI5P4Ka inh 8, USP1 inh -27% and PLK1 PBD inh -3%.
CCC(=O)OCCNc1cc(Sc2nc3ccccc3s2)c2nonc2c1[N+](=O)[O-] was read as WRN inhibitor -23%, USP2a block -2%, USP1 inh inconclusive and PLK1 PBD inh 1.9µM*.
COc1ccc(N2CCN(C(CNC(=O)C(=O)NCCc3ccccc3)c3cccnc3)CC2)cc1 (centres undefined) was read as USP1 inh -3%.
Screening O=C(Cc1ccccc1)N/N=C/c1cc(Br)cc(Br)c1O returned WRN inhibitor -6%, USP2a block -1%, PI5P4Ka inh -57*, USP1 inh -13% and PLK1 PBD inh -26%.
`O=C(Cc1cccc(F)c1)N1CCOCC1` gave WRN inhibitor 15%, PI5P4Ka inh -5, USP1 inh -21% and PLK1 PBD inh 21µM*.
For O=C1NC(=S)S/C1=C\c1cc(Cl)ccc1Cl the results were WRN inhibitor inconclusive, PI5P4Ka inh -62*, USP1 inh -16% and PLK1 PBD inh 21µM*.
O=S(=O)(NCCc1ccccc1)c1cccc(S(=O)(=O)N2CCOCC2)c1 was read as WRN inhibitor -10%, USP2a block 0%, PI5P4Ka inh 6, USP1 inh -2% and PLK1 PBD inh 1%.
Cc1nc(NC(=O)C2CC2)sc1C(=O)Nc1ccccc1 was read as WRN inhibitor 0%, USP2a block 2%, PI5P4Ka inh 5, USP1 inh -3% and PLK1 PBD inh -1%.
For CCCn1ncc(CN2CCC(n3nccc3NC(=O)c3ccccc3OC)CC2)c1C the results were WRN inhibitor -8%, USP2a block 0%, PI5P4Ka inh -2, USP1 inh -6% and PLK1 PBD inh 3%.
Screening Cc1cc2c(s1)c1c(n2C)C(=O)N(Cc2ccccc2F)C1 returned USP2a block -2%.
CC1NC(=O)NC1CCCCC(=O)O (centres undefined) was read as WRN inhibitor 7%, USP2a block 0%, PI5P4Ka inh -20, USP1 inh 6% and PLK1 PBD inh 11µM*.
For O=C(O)/C(=C\c1cn(-c2ccccc2)nc1-c1ccc(Cl)cc1)NC(=O)c1ccccc1 the results were WRN inhibitor 1%, USP2a block 0%, PI5P4Ka inh 4, USP1 inh -13% and PLK1 PBD inh -15%.
COc1ccc2c(c1)c(=O)oc1c(C)c(OCc3ccc(C(=O)O)cc3)ccc12 was read as WRN inhibitor -10%, USP2a block 4%, PI5P4Ka inh inconclusive, USP1 inh -2% and PLK1 PBD inh 30µM*.
Screening O=C(O)/C(=C\c1ccccc1OC(F)F)c1ccc(-c2ccccc2)cc1 returned WRN inhibitor -25%, USP2a block 0%, PI5P4Ka inh 0, USP1 inh -10% and PLK1 PBD inh inconclusive.
For CCOc1ccc(/C=C/[N+](=O)[O-])c2ccccc12 the results were WRN inhibitor inconclusive, USP2a block 0%, USP1 inh -5% and PLK1 PBD inh 3.4µM*.
O=C1OCCC1Sc1nnc(-c2ccc(O)cc2)o1 (centres undefined) was read as WRN inhibitor 1%, USP2a block 0%, PI5P4Ka inh -15, USP1 inh -7% and PLK1 PBD inh 27µM*.
For CC1(C)CC(NS(=O)(=O)OCC(Cl)(Cl)Cl)c2cc(C#N)ccc2O1 (centres undefined) the results were WRN inhibitor -7%, USP2a block 2%, PI5P4Ka inh inconclusive, USP1 inh 10% and PLK1 PBD inh 24µM*.
`O=C(CCN1CCC2CCC(C2)C1)c1ccccc1` (centres undefined) gave WRN inhibitor -35%, PI5P4Ka inh -3, USP1 inh -4% and PLK1 PBD inh 13µM*.
`Cc1coc2c1C(=O)C(=O)c1c-2ccc2c(C)cccc12` gave WRN inhibitor -36%, USP2a block 0%, PI5P4Ka inh -56*, USP1 inh 28µM* and PLK1 PBD inh inconclusive.
CN(CC(=O)Nc1ccccc1Cl)C(=O)CCSc1ccc(F)cc1 was read as WRN inhibitor 1%, USP2a block 2%, PI5P4Ka inh -4, USP1 inh -10% and PLK1 PBD inh -8%.
Screening COc1cc(/C=C(\C#N)C(=O)Nc2ccc(C(=O)O)cc2)ccc1OC(=O)c1cccc(F)c1 returned WRN inhibitor -4%[57.1 µM], USP2a block 3%, PI5P4Ka inh -5, USP1 inh -23% and PLK1 PBD inh 24µM*.
For Cc1cccc(CS(=O)(=O)CC2Nc3ccc(C(=O)NCc4ccccc4Cl)cc3NC2=O)c1 (centres undefined) the results were USP1 inh 22%.
Screening Cc1c(Cl)cccc1NC(=O)N1CCN(C(=O)c2ccco2)CC1 returned WRN inhibitor 0%, USP2a block 0%, PI5P4Ka inh 2, USP1 inh -1% and PLK1 PBD inh 17µM*.
For COc1ccc(N=C2S/C(=C\c3ccc(OC(C)C(=O)O)c(OC)c3)C(=O)N2CCc2c[nH]c3ccccc23)cc1 (centres undefined) the results were WRN inhibitor -12%, USP2a block -2%, PI5P4Ka inh -54*, USP1 inh -22% and PLK1 PBD inh inconclusive.
For Nc1nc(-c2cccc(F)c2)cs1 the results were WRN inhibitor -5%, USP2a block 2%, PI5P4Ka inh 1, USP1 inh -20% and PLK1 PBD inh 11µM*.
`COc1ccc(Cl)cc1S(=O)(=O)NC(C)C(=O)NCc1ccc2c(c1)OCO2` (centres undefined) gave WRN inhibitor 3%, USP2a block 2%, PI5P4Ka inh -10, USP1 inh -14% and PLK1 PBD inh 24µM*.
For c1ccc(Sc2ncccn2)nc1 the results were WRN inhibitor 3%, USP2a block 1%, PI5P4Ka inh -3, USP1 inh -11% and PLK1 PBD inh 27µM*.
Screening COc1ccc(OC)c(NC(=O)Cn2c(=O)cc(C)c3c(C)nn(-c4cccc(Cl)c4C)c32)c1 returned USP1 inh -6%.
For CN(C)C(=O)CN1C(=O)c2cccc3cccc1c23 the results were WRN inhibitor 7%, USP2a block 0%, PI5P4Ka inh -6, USP1 inh -15% and PLK1 PBD inh 2%.
